Active and inactive are the calls of the source. No rule for the calls is given here.
What follows are compounds tested against Pantothenate synthetase (Mycobacterium tuberculosis (strain ATCC 25618 / H37Rv)) (UniProt P9WIL5) (assay: Recombinant Mtb pantothenate synthetase (PanC) inhibitors, coupled enzyme, confirmatory (AID 375;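 also: 0% = full reaction with vehicle and 100% = no enzyme background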)). Details: coupled enzyme assay; at 10 µM, hits give high values.
Pantothenate synthetase (Mycobacterium tuberculosis (strain ATCC 25618 / H37Rv)), sequence (P9WIL5 whole entry, looked up): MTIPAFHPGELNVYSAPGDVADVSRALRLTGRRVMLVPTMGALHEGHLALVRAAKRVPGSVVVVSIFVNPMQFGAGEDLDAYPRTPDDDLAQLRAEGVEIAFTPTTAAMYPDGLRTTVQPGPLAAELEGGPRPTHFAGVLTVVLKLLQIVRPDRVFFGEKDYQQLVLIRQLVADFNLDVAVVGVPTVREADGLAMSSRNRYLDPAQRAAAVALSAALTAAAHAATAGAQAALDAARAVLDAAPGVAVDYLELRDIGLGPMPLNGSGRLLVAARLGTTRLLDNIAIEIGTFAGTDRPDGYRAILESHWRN

| Compound | inhibition |
| --- | --- |
| CC1CCN(C(=O)CSc2nnc(-c3cccnc3)n2C2CCCCC2)CC1 | 0% (inactive) |
| Cc1nc(SCC(=O)Nc2cc(C)on2)c2c3c(sc2n1)CCCC3 | 4% (inactive) |
| CCOC(=O)N1CCN(C(=O)COc2ccc(Br)cc2Cl)CC1 | 0% (inactive) |
| O=C(Nc1cnn(Cc2ccc(Cl)cc2Cl)c1)c1noc2c1CCCC2 | 4% (inactive) |
| O=C1CC(C(=O)Nc2ccccc2)C2(CCCC2)O1 (stereo not given) | 2% (inactive) |
| COc1ccc(C(c2nnnn2C2CCCC2)N2CCC(C)CC2)c(OC)c1 (stereo not given) | 3% (inactive) |
| CC(=O)c1cc(-c2ccccc2)n(CC(=O)N2CCC(N3CCCCC3)CC2)c1C | 0% (inactive) |
| O=C(O)c1cccc(CN2C(=O)SC(Nc3ccccc3)C2=O)c1 (stereo not given) | 4% (inactive) |
| Cc1c(C)c2cc(Cl)c(O)c(CN3CCCCC3)c2oc1=O | 1% (inactive) |
| O=C(O)CCc1ccc(-c2cccs2)n1CCC(=O)O | 1% (inactive) |
| O=C(CSc1nnc(Cn2nnc(-c3ccccc3)n2)n1-c1ccccc1)Nc1ccc(F)cc1 | 1% (inactive) |
| COc1ccc(CCNS(=O)(=O)c2ccc3oc(C(=O)O)c(C)c3c2)cc1OC | 0% (inactive) |
| CCCCOCCCNC(=O)COc1ccccc1 | 1% (inactive) |
| COCc1cc(C)nc(SCC(=O)Nc2cccc(C)c2C)c1C#N | 5% (inactive) |
| c1ccc(-c2nnc(SCc3nc4ccccc4[nH]3)o2)cc1 | 0% (inactive) |
| CCS(=O)(=O)N1CCC(C(=O)NC2CCCCCCC2)CC1 | 1% (inactive) |
| Cc1noc(C)c1S(=O)(=O)N1CCN(Cc2ccc3c(c2)OCO3)CC1 | 0% (inactive) |
| CCOC(=O)c1sc(NC(=O)C2CC=CCC2C(=O)O)nc1C (stereo not given) | 3% (inactive) |
| CCOC(=O)CSc1nc2sc(C)c(C)c2c(=O)[nH]1 | 0% (inactive) |
| COc1cc(C(N)=O)ccc1OCc1ccccc1 | 3% (inactive) |

| Compound | inhibition |
| --- | --- |
| CCOc1ccc(CCNC(=O)CCc2nc(-c3ccc(OC)cc3)no2)cc1OCC | 0% (inactive) |
| O=c1[nH]c(SCc2cc(=O)n3ccccc3n2)nc2c1CCC2 | 4% (inactive) |
| CCN1CCN(c2nc(C)nc3c2sc(=S)n3C)CC1 | 0% (inactive) |
| Cn1c(SCCN2CCCCC2)nnc1-c1ccccc1Br | 0% (inactive) |
| Cc1ccc(-c2nn[nH]n2)cc1 | 0% (inactive) |
| Cc1cc(-c2ccccc2)nc2cc(C(N)=O)nn12 | 12% (inactive) |
| O=C(CSc1nnc(Cc2cc(=O)[nH]c(=O)[nH]2)n1-c1ccccc1)NCC1CCCO1 (stereo not given) | 0% (inactive) |
| O=C(NCc1ccccc1)C1CCN(S(=O)(=O)N2CCCCCC2)CC1 | 2% (inactive) |
| CN(C)c1nc(SCCOC(=O)c2ccccc2)nc(N(C)C)n1 | 6% (inactive) |
| Cc1ccc(C)c(NS(=O)(=O)c2ccc(NC(=O)c3ccco3)cc2)c1 | 0% (inactive) |
| O=C(NC1=NCCS1)c1ccc2c(c1)C(=O)N(Cc1ccco1)C2=O | 0% (inactive) |
| COCCNC(=O)c1cc(-c2cccs2)on1 | 0% (inactive) |
| O=C1CC(c2cccnc2)c2cc3c(cc2N1)OCO3 (stereo not given) | 0% (inactive) |
| CCOC(=O)N1CCC(NC(=O)c2ccc3c(c2)sc2nc(-c4cccc(OC)c4)cn23)CC1 | 0% (inactive) |
| Cc1c(NC(=O)CN2c3cccc4cccc(c34)S2(=O)=O)c(=O)n(-c2ccccc2)n1C | 0% (inactive) |
| CCSCCC(NC1=CC(=O)CC(C)(C)C1)C(=O)O (stereo not given) | 0% (inactive) |
| CC(C)(C)NC(=O)COC(=O)c1ccc(O)cc1 | 0% (inactive) |
| COC(=O)C1(C(F)(F)F)N=C2Sc3ccccc3N2C(N2CCOCC2)=N1 (stereo not given) | 0% (inactive) |
| CC1(C)C(=O)Nc2ccccc2N1C(=O)COC(=O)Cn1cnc2ccccc2c1=O | 0% (inactive) |
| Cc1nc2ncnn2c(C)c1CCC(=O)NCCCN1CCN(c2cccc(Cl)c2)CC1 | 0% (inactive) |
